Assay outcomes from PubChem BioAssay.
A selection: hits, their analogues and other compounds. The true share with any hit is near 3.6%.
CRE-bla Fsk = CRE-bla signaling modulation under forskolin stimulation | CHO CRE-bla reporter (cAMP response element driving beta-lactamase), forskolin EC10, beta-lactamase ratio | Potency, µM (highest dose often 38.2 µM), without a hit: at the top dose activity change, negative = inhibition, usual class: activators | 2.5% of 71,000 active | AID 662; active = well fitted activation curve with a large enough effect in the signal ratio, with a control signal flat, not every such curve was filed as active; inconclusive = small, poorly fitted or top-dose-only effect, or effect the other way, or a change in a side signal; the % refers to the signal ratio; note: % of control where 0% means no effect
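Forskolin analogue NKH 477 at EC10 stimulated CRE-driven beta-lactamase in CHO cells alongside compound dilution series. Beta-lactamase was measured with CCF4, excitation 405 nm, emission ratio 460/530 nm.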
Hsp90 Hop PPI = changes Hsp90-Hop TPR2A binding signal, up or down | AlphaScreen TPR2A-His6 binding biotin-Hsp90 C-terminal peptide | Potency, µM (series often up to 57 µM), inactives show at the highest dose activity change, negative = inhibition | 0.44% of 71,000 active; active = well fitted curve in either direction with a large enough effect; inconclusive = small, poorly fitted or top-dose-only effect, or another doubt; note: % is set by controls: 0 for no effect and ±100 for the full control effect
IkB sig inh = inhibitors of IkB signaling in ABC-DLBCL cells; ABC-DLBCL IkBa-CBG/CBR dual luciferase ratio, 4 h; response scale: scaled: untreated 0%, proteasome inhibitor 100%; Potency, µM (highest dose often 57.1 µM), without a hit: at the top dose IkBa stabilization activation; 0.04% of 110,000 active; AID 445; active = well fitted curve in the direction sought with a large enough effect in the signal ratio, not every such curve was filed as active; inconclusive = small, poorly fitted or top-dose-only effect, or a change in a side signal; the % refers to the signal ratio;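 note: the direction sought is a rising ratio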
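Luminescence ratio of IκBα-fused green versus native red beetle luciferase in OCI-Ly3 cells, 4 h post-doxycycline with compound; red signal alone, scaled from basal (0%) to zero light (-100%), flagged nonspecific or cytotoxic effects.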
Tau fil binding = binds recombinant human tau filaments. 2% of 71,000 active. Potency, µM (highest dose often 57.1 µM), without a hit: at the top dose activity change, negative = inhibition. recombinant tau filaments, thioflavin S fluorescence, 15 h; filaments grown with octadecylsulfate alongside compound. AID 596;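 note: % is set by controls: 0 for no effect and ±100 for the full control effect; actives lower thioflavin S fluorescence by blocking filaments or displacing dye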
Target sequence (P10636 whole entry, looked up): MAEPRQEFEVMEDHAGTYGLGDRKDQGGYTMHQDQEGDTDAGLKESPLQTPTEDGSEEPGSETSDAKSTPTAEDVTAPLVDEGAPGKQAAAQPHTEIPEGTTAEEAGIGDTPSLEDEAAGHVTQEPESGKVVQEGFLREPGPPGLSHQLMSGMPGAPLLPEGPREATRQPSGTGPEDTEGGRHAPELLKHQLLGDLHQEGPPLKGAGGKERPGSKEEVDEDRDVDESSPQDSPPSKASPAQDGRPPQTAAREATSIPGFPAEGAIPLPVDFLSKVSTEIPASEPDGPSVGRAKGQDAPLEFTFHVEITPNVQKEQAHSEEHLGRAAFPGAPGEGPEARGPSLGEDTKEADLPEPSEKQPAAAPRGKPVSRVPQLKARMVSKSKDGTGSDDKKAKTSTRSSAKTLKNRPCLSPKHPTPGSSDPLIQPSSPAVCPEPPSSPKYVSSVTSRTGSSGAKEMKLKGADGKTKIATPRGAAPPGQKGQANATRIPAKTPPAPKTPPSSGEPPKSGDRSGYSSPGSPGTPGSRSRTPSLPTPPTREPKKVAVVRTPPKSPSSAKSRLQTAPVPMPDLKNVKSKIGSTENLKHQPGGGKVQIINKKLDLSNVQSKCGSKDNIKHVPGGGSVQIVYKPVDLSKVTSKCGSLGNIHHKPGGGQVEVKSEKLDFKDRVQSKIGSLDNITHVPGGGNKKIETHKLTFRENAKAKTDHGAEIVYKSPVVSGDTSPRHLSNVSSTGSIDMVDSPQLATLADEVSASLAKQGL
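His-tagged recombinant human tau (exons 2, 3, 10; 1 uM final) fibrillized with 30 uM sodium octadecylsulfate, 15 h at 37 C, in pH 7.4 HEPES buffer with 10 uM thioflavine S and 5 mM DTT. Reduced ThS fluorescence (450/510 nm) marks activity.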
ALOX15 inhib = blocks human 15-lipoxygenase activity | P16050 | purified 15hLO-1, xylenol orange hydroperoxide absorbance | Potency, µM (titrated, usually from 57.1 µM), for inactives: top-dose activity change, negative = inhibition, most hits filed as inhibitors | 1.4% of 74,000 active | AID 887; note: % is set by controls: 0 for no effect and ±100 for the full control effect; nearly all actives have a fitted effect of over 55% in size
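Readout: Fe(III)-xylenol orange absorbance, 573-to-405 nm ratio as reaction progress. Enzyme 40 nM purified human 15hLO-1, substrate 50 uM arachidonic acid, 6 min RT after 15 min compound preincubation; Hepes pH 7.5 buffer with Triton X-100.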
* hit, by the source's call; i = inactive; ? = inconclusive; / = not tested or not shown; [ ] = dose if it differs, or a comment. Unless noted, calls come from the whole dose curve; as a rule, active = well fitted curve in the direction sought with a large enough effect; inconclusive = small, poorly fitted or top-dose-only effect, or another doubt; inactive = no such curve, though single readings can be large; an effect the other way counts as inactive or inconclusive. Potency is the fitted concentration of half-maximal effect.

SMILES	CRE-bla Fsk	Hsp90 Hop PPI	IkB sig inh	Tau fil binding	ALOX15 inhib
Cc1ccc(-c2nc(-c3ccccc3)no2)c(Cl)c1	3.3%	25.1µM*	?	18.3%	3.5%
CCOC(=O)c1ccc(N)cc1	-3.6%[17.1 µM]	3.0%[26 µM]	-0.1%[25.6 µM]	4.1%[25.6 µM]	3.5%
CCOC(=O)c1[nH]c2ccc(OC)cc2c1NC(=O)CN1CCC2(CC1)OCCO2	10µM*	-4.4%	-1.1%	-11.0%	3.3%
CCOC(=O)c1cc2c(=O)n3ccccc3nc2n(CCOC)c1=NC(=O)c1cc2ccccc2o1	/	/	2.2%	/	/
Cc1ccc(NC(=O)C2CCN(c3nc4ccccc4[nH]3)CC2)c(C)c1	/	/	0.3%	/	/
OC1CCN(c2c3c(nc4cc(-c5cccc(F)c5)nn24)CCCC3)CC1	3.16µM*	2.8%	?	26.4%	?
NC(=O)c1cc(-c2ccccc2)sc1NC(=O)Cc1ccc(S(=O)(=O)N2CCOCC2)s1	?	-13.7%	?	7.94µM*	-9.2%
CC(C)n1cc(/C=C(\C#N)S(=O)(=O)c2ccccc2)c2ccccc21	?	23.8%	4.2%	7.94µM*	-15.3%
Oc1ccc(N2CCN(C(c3cccnc3)c3nnnn3Cc3ccccc3)CC2)cc1 (stereo unspecified)	?	-9.0%	-1.4%	-25.0%	12.6µM*
COc1ccc(-c2nnc3sc(-c4ccco4)nn23)cc1OC	?	-5.1%	?	-21.9%	12.6µM*
CCn1c2ccccc2c2nnc(SCC(=O)NCCOC)nc21	?	-0.7%	-0.4%	4.6%	5.8%
Cc1oc(C)c2c(=O)ccc3c(c12)OC(N)=C(C#N)C3c1ccccc1Cl (stereo unspecified)	?	-13.1%	4.1%	i	?
Cc1ccccc1Cn1c(=O)n(Cc2ccc3c(c2)OCO3)c(=O)c2oc3ccccc3c21	/	/	-1.0%	/	/
COc1ccc(NC(=O)c2c(-c3ccc(C)cc3)nnc3ccccc23)cc1OC	/	/	1.1%	/	/
Cc1ccc(OCC(=O)Nc2nonc2-c2ccc(Br)cc2)cc1C	/	/	-3.0%	/	/
CN(C)c1nc(N)nc(CSc2nc3cc(Cl)ccc3o2)n1	2.51µM*	-2.9%	-2.2%	121.9%	4.4%
CC(=O)Nc1ccc(NC(=O)CSc2nccn2Cc2ccc3c(c2)OCO3)cc1	/	/	1.8%	/	/
CCC(=O)N1c2ccccc2CC1C(=O)NCc1ccccc1C (stereo unspecified)	/	/	-0.6%	/	/
C=CCn1c(SCC(=O)Nc2ccc(N(C)C)cc2)nnc1-c1cccc(C)c1	-6.6%	-13.1%	0.9%	25.1µM*	-17.1%
O=c1c(-c2ccc(O)cc2)coc2cc(O)ccc12	?	0.6%	-5.9%	?	4.9%
CC(=O)NCCNc1nc(-c2cccc(C#N)c2)nc2ccccc12	12.6µM*	-8.3%	-0.8%[11.4 µM]	3.2%	4.7%
Nc1cccc2c(N)cccc12	-9.6%	-2.7%	?	31.6µM*	-16.2%
COCCn1c(-c2ccccc2)c(C)n2c3c(=O)n(C)c(=O)n(C)c3nc12	/	/	-1.6%	/	/
Cc1cc(Cl)cc2c1NC(=O)[C@]21[C@@H]2C(=O)N(Cc3ccccc3)C(=O)[C@@H]2[C@@H]2CCCN21	-14.0%	-16.8%	?	25.1µM*	?
CCCCN(CCCC)CCNC(=O)c1cn(C)c2ccc(S(=O)(=O)N3CCOCC3)cc2c1=O	/	/	1.4%	/	/
SMILES	CRE-bla Fsk	Hsp90 Hop PPI	IkB sig inh	Tau fil binding	ALOX15 inhib
Cc1cccc(-n2c(=O)c3c(c4cc(C)ccc4n3C)n(CC(=O)Nc3ccccc3C(F)(F)F)c2=O)c1	/	/	4.1%	/	/
COc1ccc(NC(=O)c2cc(-c3ccc(C)o3)nc3ccccc23)cc1OC	?	-11.7%	?	48.5%	31.6µM*
Cc1c(C(=O)OCc2ccccc2)nnn1-c1nonc1N	-24.2%	2.7%	-1.7%	9.2%	-7.9%
COc1cccc(-n2c(=O)c3c(C)c(C)sc3n(CC(=O)NCCc3ccc(OC)c(OC)c3)c2=O)c1	/	/	-0.9%	/	/
Cc1ccc(S(=O)(=O)Oc2ccc(N=Nc3ccc(-c4ccc(N=Nc5c(O)ccc6cc(S(=O)(=O)O)cc(S(=O)(=O)O)c56)c(C)c4)cc3C)cc2)cc1	?	0.0501µM*	-8.2%	0.01µM*	?
COc1cccc(NC(=O)c2oc3ccccc3c2NC(=O)c2ccc(C(F)(F)F)cc2)c1	/	/	2.2%	/	/
COc1ccc(-c2csc3c2[N+]2=CCC=C2C3=O)cc1	3.16µM*	-11.4%[11 µM]	?	3.16µM*	-2.2%[11.4 µM]
Nc1nn(S(=O)(=O)c2cccc3nsnc23)cc1-c1ccc(Br)cc1	-1.7%	?	?	15.8µM*	?
CC(C)Cc1nn2c(=O)cc(COC(=O)c3ccc4c(c3)OCO4)nc2s1	/	/	-0.7%	/	/
